Compound activity: PubChem, several laboratories
Sampled rows, rich in hits. Any-hit rate of the full collection: about 1.2%.
PfHsp40 rescue: restores yeast growth despite PfHsp40 toxicity; S. cerevisiae expressing PfHsp40, growth rescue, ATP luminescence; growth rescue, % at 12.5 µM; 340,000 compounds, 0.68% hits; in the data active means growth rescue above about 28%, passing the limit was not always enough; inconclusive means no clear call, values can overlap the other calls;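 further: yeast W303a lacking pdr1 and pdr3 grown in galactose medium; growth measured after three days at 30 °C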
ugtP null kill: compounds lethal to S. aureus RN4220 ugtP deletion mutant | 330,000 compounds, 0.54% hits | growth inhibition, % (test concentration not listed) | AID 1259309 | OD600 growth, 16 h; in the data active means growth inhibition above about 68%;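 further: plate controls were untreated wells for no effect and antibiotic for full effect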
RN4220 kill: S. aureus RN4220 growth inhibition. OD600, 16 h. inhibition, % (no concentration beside the values). 330,000 compounds, 0.33% hits. AID 1259311; in the data active means inhibition above about 85%;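 further: plate controls were untreated cells for no effect and reference antibiotic for full effect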
TcdB inh: TcdB glycohydrolase inhibition; AID 652162; TcdB glycohydrolase enzymatic assay, plate reader; 350,000 compounds, 0.24% hits; P18177; inhibition, % at 9.99 µM; in the data active means inhibition above about 10%
PrP 5UTR inh: suppresses PrP 5' UTR mRNA reporter expression. cell-based PrP 5' UTR mRNA reporter, plate reader. inhibition, % (test concentration not listed). 340,000 compounds, 0.35% hits. AID 488862; in the data active means inhibition above about 52%; further: 0 = median of the neutral control wells
Numbers without * were called inactive; u = inconclusive; x = not tested or not shown; ! = not confirmed by another sample.

SMILES | PfHsp40 rescue | ugtP null kill | RN4220 kill | TcdB inh | PrP 5UTR inh
CC1=NCCc2c1[nH]c1cc(O)ccc21 | -1 | 1 | 6 | 42* | 6
CS(=O)(=O)Nc1ccc2c(c1)[C@H]1C[C@@H](CC(=O)NCCN3CCCCC3)O[C@H](CO)[C@H]1O2 | x | x | x | -1 | x
CCCn1c(=O)c(C(=O)NNC(=O)c2ccc(Cl)cc2Cl)c(O)c2ccccc21 | 0 | 3 | 30 | 1 | -10
O=c1c2ccccc2nc(-c2ccc(Cl)c(Cl)c2)n1O | 1 | 41 | 65 | x | 2
CC(C)(C)NC(=O)C(c1ccncc1)N(Cc1ccc(F)cc1)C(=O)c1ccc(-c2ccccc2)[nH]1 (stereo not drawn) | 66* | 1 | 4 | 1 | -6
COc1cc2sc3cc(NCCC4CCCN4C)ccc3c(=O)c2cc1OC (stereo not drawn) | x | 5 | 2 | x | x
O=C1Cc2cc(S(=O)(=O)NCc3ccccc3Cl)cc3c2N1CCC3 | 4 | 1 | 3 | 11* | -11
COc1ccc(NC(=O)N(C)C[C@@H]2Oc3c(NC(=O)Nc4cccc5ccccc45)cccc3C(=O)N([C@H](C)CO)C[C@@H]2C)cc1 | x | x | x | 0 | x
O=c1c(-c2cccc3ccccc23)[n+]([O-])c2ccccc2n1O | 81* | 13 | 7 | x | -9
NC1=NCC(Cc2ccc(O)cc2)N1CCC12CC3CC(CC(C3)C1)C2 (stereo not drawn) | x | 101*! | 101*! | x | x
CC(=Cc1ccc(C(=O)O)cc1)c1ccc2c(c1)C(C)(C)CCC2(C)C | x | 99* | 77 | x | x
CC(=NNC(=S)NCCc1ccccc1)c1cccs1 | x | -8 | 13 | x | x
Cc1ccc(SCCNC(=O)c2ccc(C)c([N+](=O)[O-])c2)cc1 | 48* | -8 | -6 | x | -12
CCOc1cc(NC(=S)NCC2CCCO2)c(OCC)cc1NC(=O)c1ccc(F)cc1 (stereo not drawn) | 1 | 9 | 23 | 19* | -27
COc1ccccc1NS(=O)(=O)c1cccc(C(=O)NN=C(C)c2cccnc2)c1 | x | 9 | 7 | x | x
Fc1cccc(CCN2C(=S)NC[C@@H]2CC2CCCCC2)c1 | 122* | x | x | -6 | -3
COC(=O)C[C@H]1CC[C@H]2[C@@H](COC[C@H](O)CN2S(=O)(=O)c2cn(C)cn2)O1 | x | x | x | 0 | x
O=C(O)c1ccccc1NSc1ccccc1[N+](=O)[O-] | 0 | -8 | 13 | 1 | -5
Nc1nc2nccc(-c3ccc(Cl)cc3)n2n1 | 185* | -4 | -4 | x | -58
C[C@@H]1CN(c2c(F)c(F)c3c(=O)c(C(=O)O)cn(C4CC4)c3c2F)C[C@H](C)N1 | 1 | 97* | 96* | 1 | 8
CCNc1nc(NCC)nc(N(n2cnnc2)S(=O)(=O)c2ccc(C)cc2)n1 | 0 | 99* | 97* | x | -21
O=C(Cn1cc(COc2ccc(Cl)c(Cl)c2)nn1)NS(=O)(=O)c1ccccc1OC(F)(F)F | x | x | x | 11* | x
C[C@H](CO)N1C[C@H](C)[C@H](CN(C)C(=O)Nc2ccc3c(c2)OCO3)Oc2ccc(NC(=O)NC3CCCCC3)cc2C1=O | x | x | x | 1 | x
O=C(CSc1ccc(-c2cccnc2)nn1)N1CCCc2ccccc21 | x | 13 | 8 | 0 | x
CC1(C)S[C@@H]2[C@H](NC(=O)[C@H](N)c3ccc(O)cc3)C(=O)N2[C@H]1C(=O)O | -1 | x | x | 0 | -10
SMILES | PfHsp40 rescue | ugtP null kill | RN4220 kill | TcdB inh | PrP 5UTR inh
O=C(C1CC1)N1CCCCN2[C@H](C1)[C@@H](c1ccc(C#CC3CC3)cc1)[C@@H]2CO | x | x | x | 1 | x
COc1ccc(O)c(C=NNC(=O)c2c(C)nnn2-c2nonc2N)c1 | x | 8 | 4 | x | x
COc1ccc(OC)c(-c2c3cc(O)c(=O)cc-3oc3cc(O)c(O)cc23)c1 | 287* | x | x | x | -15
CC1CCC(C(C)C)C(OC(=O)C[n+]2cc(-c3ccc(Cl)cc3)n3c2CCCCC3)C1 (stereo not drawn) | 1 | 101* | 100* | 2 | -22
Cc1cc(C(=O)OCC(=O)NC2CCCC(C)C2C)c(C)o1 (stereo not drawn) | 62* | 4 | -1 | 4 | -5
c1cnc2c(c1)ccc1ncccc12 | 0 | 2 | 1 | 0 | -10
CN(C(=O)c1cccc(Nc2ccc(-c3ccc4c(c3)OCCO4)nn2)c1)C1CCCCC1 | 4 | 99* | 88* | x | -38
COc1ccc(C(=O)NNC2=C(C(=O)C(F)(F)F)CCC2)cc1 | 1 | 97* | 1 | -1 | -11
